An excerpt weighted towards active compounds, which were near 4.8% of everything screened.
HepG2 tox: kills HepG2 cells in TGF-b inhibitor counter-screen; Potency, µM (doses to about 46.1 µM), for the others: at the top dose activity change, negative = cytotoxicity, actives largely listed as cytotoxic; 0.76% of 410,000 active; HepG2 CAGA-GFP viability, ATP luminescence, 18 h; note: potency is the fitted concentration of half-maximal effect
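CellTiter-Glo luminescence gave cytotoxicity after 18 hours at 37 degrees C. The cells were HepG2 CAGA-GFP in 1% FBS DMEM, stimulated with 500 pg/mL TGF-beta after compound addition. %Activity was normalised to no-cell wells (complete cell-killing) and DMSO (no toxicity), and curves were fitted and classified.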
TGFb inhibitor: blocks TGF-b signaling | HepG2 CAGA-GFP TGF-b/SMAD3 reporter, GFP fluorescence, 18 h; TGF-beta stimulated, 500 pg/mL final | Potency, µM (titrated, usually from 46.1 µM), inactives show top-dose activity, negative = inhibition, usual class: inhibitors | 1.2% of 410,000 active | AID 588855; note: potency is the fitted concentration of half-maximal effect; % is set by controls: 0 for no effect and ±100 for the full control effect; nearly all actives have a fitted effect of over 65% in size
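HEPG2 CAGA-GFP, 1000 cells/well; 2 h settle, 37 C; cpd via pin tool; TGF-b 500 pg/mL final; 18 h, 37 C; GFP imaging ex488/em500-530; %Activity normalised to -TGF-b and +DMSO controls; CRC fit, curve class.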
D3 ag: D3 dopamine receptor (human) agonism; D3R DiscoveRx beta-arrestin cells, luminescence, 90 min; max activation, %; 0.58% of 410,000 active; AID 652048; in the data active = max activation above about 30%; note: 0% is about no effect
Target sequence (P35462 whole entry, looked up): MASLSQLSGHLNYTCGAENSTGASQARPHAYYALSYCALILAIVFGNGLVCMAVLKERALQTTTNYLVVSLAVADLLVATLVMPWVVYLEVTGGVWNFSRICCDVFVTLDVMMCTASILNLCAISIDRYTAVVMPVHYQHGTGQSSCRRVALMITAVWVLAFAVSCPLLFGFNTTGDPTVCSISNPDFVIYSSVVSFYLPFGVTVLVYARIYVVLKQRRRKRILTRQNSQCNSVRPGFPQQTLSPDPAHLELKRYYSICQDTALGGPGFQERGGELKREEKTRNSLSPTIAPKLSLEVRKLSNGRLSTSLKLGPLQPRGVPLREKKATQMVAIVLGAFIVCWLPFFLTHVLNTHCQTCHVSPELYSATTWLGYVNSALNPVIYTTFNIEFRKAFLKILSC
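Agonist mode: compounds and dopamine controls were applied to plated cells for 90 min at 37 degrees C after an overnight attachment at 1500 cells/well. Luminescent read-out followed 30 - 60 minutes at room temperature with DiscoveRx detection reagent.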
DRD3 antagonist: antagonists of human D3 dopamine receptor. P35462. D3R cells, DiscoveRx beta-arrestin luminescence, antagonist mode; stronger effect = lower value. max response, negative = inhibition, %. 2.5% of 360,000 active; in the data active = max response below about -50%; inconclusive = no clear call, values can overlap the other calls; note: % is set by controls: 0 for no effect and ±100 for the full control effect
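Cells expressing the human receptor were seeded at 1500 cells/well, incubated overnight at 37 degrees C in 5% CO2, then exposed to library compounds with dopamine controls for 90 minutes at 37 degrees C before luminescent detection.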
S2 tox: cell viability loss in ATXN counter-screen. S2 cells (HEK-293 line with an ATXN2-luciferase reporter) viability, CellTiter-Fluor protease fluorescence, 24 h. Potency, µM (top dose mostly 56.7 µM), hits mostly cytotoxic. 0.49% of 400,000 active. AID 651635; note: potency is the fitted concentration of half-maximal effect; nearly all actives have a fitted effect of over 40% in size
ATXN2 expr inh: reduces ATXN2 reporter expression in HEK-293 cells; HEK-293 ATXN2-luciferase reporter, luminescence, 24 h; Potency, µM (titrated, usually from 57 µM), for the others: at the highest dose activity change, negative = inhibition, hits mostly inhibitors; 0.72% of 360,000 active; AID 1745845; note: potency is the fitted concentration of half-maximal effect; % is set by controls: 0 for no effect and ±100 for the full control effect; nearly all actives have a fitted effect of over 55% in size
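ATXN2-luciferase reporter cells (luciferase flanked by upstream and downstream ATXN2 gene portions) were treated 24 h at 37 °C with compounds at up to 57 uM. SteadyGlo luminescence gave expression; GF-AFC fluorescence gave viability.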
Numbers without * were called inactive; i = inactive; ? = inconclusive; · = not tested or not shown; ! = not confirmed by another sample. Unless noted, calls come from the whole dose curve; as a rule, active = well fitted curve in the direction sought with a large enough effect; inconclusive = small, poorly fitted or top-dose-only effect, or another doubt; inactive = no such curve, though single readings can be large; an effect the other way counts as inactive or inconclusive.

SMILES	HepG2 tox	TGFb inhibitor	D3 ag	DRD3 antagonist	S2 tox	ATXN2 expr inh
CC(=O)Nc1ccccc1-c1nc(CNC(=O)c2cc(C)ccc2C)c(C)o1	·	·	·	·	i	·
Cc1ccc(CN2CCOCCS2(=O)=O)cc1	23.1%	6.8%	·	·	·	·
CCc1ccc(NC(=O)Cn2nc(SC)c(S(=O)(=O)c3ccc(OC)cc3)c2N)cc1	-8.8%	-24.5%	-5.0	·	i	2.9%
COCCNc1nc(NCCNC(C)=O)c2sc(-c3ccccc3)cc2n1	-36.4%	-31.1%	-5.4	-25.1	i	-9.2%
O=C(Nc1cccc(-c2nc3ncccc3o2)c1)c1ccc(-c2cccc(Cl)c2Cl)o1	-3.7%	-15.8%	-10.0	·	?	?
CCOC(=O)c1cnc(NCc2ccccc2OC)c2ccccc12	-12.5%	-25.5%	-0.7	·	·	·
Cn1nnnc1Sc1ncnc2scc(Br)c12	-37.3%	2.24µM*	·	·	i	17.8µM*
COc1ccc(CN2CCC3(CCC(CNC(=O)c4ccco4)O3)CC2)c(OC)c1C (configuration not stated)	·	·	·	·	i	·
O=C1OC2(c3ccc(O)cc3Oc3cc(O)ccc32)c2ccccc21	·	·	30.2*	·	?	0.2%
C=CCC[C@@H](Cc1ccc(F)cc1)C(=O)OC[C@@H](Cc1c[nH]c2ccccc12)NC(=O)[C@H](CC=C)CC(=O)N(CCO)Cc1ccccc1	-17.3%	?	-5.4	0.0	·	?
Cc1ccc(C)c(OCCCN2CCc3ccccc3C2)c1	-29.1%	1.4%	-12.4	-88.6*	i	-5.6%
COc1ccc(CNCC(O)(c2ccc(Cl)cc2)c2ccc(Cl)cc2)cc1OC	22.4µM*	?	-7.4	?	?	?
O=C(CSc1nnc(C2CC2)n1C1CC1)c1ccc(Br)s1	-7.1%	22.8%	0.2	-65.1*	i	37.6%
N#CC(C#N)=C1C(=O)N(CCN2CCOCC2)c2ccccc21	22.4µM*	?	3.5	7.8	?	-15.0%
O=C(Nc1nccs1)[C@@H]1CC=C[C@@H]2CCN(Cc3ccc(Cl)c(Cl)c3)C(=O)[C@@H]21	-21.5%	-23.5%	·	·	·	·
S=c1[nH]ncn1/N=C/c1ccccc1	-1.0%	5.1%	-4.6	-1.5	i	6.5%
COc1ccc(NS(=O)(=O)c2cccc(C(=O)NCC(c3ccco3)N3CCCCC3)c2)cc1 (configuration not stated)	-18.1%	2.2%	-15.6	-26.4	i	-17.4%
COc1cc(/C=C2\SC(c3ccc(C)cc3)=NC2=O)cc(OC)c1O	-14.6%	25.5%	4.7	-53.5*	?	?
CCC1CSC(Nc2ccc(C(=O)/C=C/c3ccc(Br)cc3)cc2)=N1 (configuration not stated)	-57.3%	15.8µM*	-3.4	-20.5	?	?
CCc1nc2c(OCCC3CCCCC3)cccn2c1N(C)C(=O)CC(C)C	-99.2%	?	-14.9	-26.2	?	?
CCN(CCn1cccn1)Cc1ccccc1OCC(O)CN1CCc2ccccc2C1 (configuration not stated)	-27.6%	-3.9%	-20.3	-57.7*	i	-18.5%
Cc1cccc(OCCSc2nc3ccc(NC(=O)c4cccs4)cc3s2)c1	-1.1%	-14.3%	-9.8	·	i	-27.0%
Cc1cccc(NC(=O)[C@@H](CC(C)C)NC(=O)[C@@H]2Cc3ccccc3CN2)c1	1.8%	-2.2%	-16.2	-23.3	i	19.9%
N#CNC(=Nc1ccccc1)SCc1ccc(C(=O)O)cc1	-3.7%	-2.0%	3.6	-12.3	i	12.0%
Cc1cccc(-c2noc(-c3ccc4c(c3)OCO4)n2)c1	-3.3%	0.0%	2.6	4.5	·	64.0%
SMILES	HepG2 tox	TGFb inhibitor	D3 ag	DRD3 antagonist	S2 tox	ATXN2 expr inh
Cc1ccc(-n2c(-c3nn(C)c(C)c3Cl)n[nH]c2=S)cc1	-18.3%	-7.9%	-3.3	-57.1*	i	5.7%
COc1ccc(/C=C/C(=O)Nc2sc3c(c2C(N)=O)CCC(C)C3)cc1OC (configuration not stated)	-4.3%	19.8%	37.2*	·	?	-12.9%
C=C1C(=O)C=C[C@]2(C)C[C@@H]3OC(=O)[C@](C)(O)[C@H]3C[C@@H]12	-70.4%	?	-35.9	?	?	10µM*
CCCOc1ccc(C(=O)Nc2cccc(NC(=O)c3ccc(Cl)cc3Cl)c2)cc1	11.2µM*	?	-4.4	·	?	-13.6%
OCC1(CCOc2ccccc2)CCN(Cc2ccc3cccc(F)c3n2)CC1	-35.8%	21.2%	-14.3	-86.9*	i	-22.9%
CN(C)c1ccc(-c2nc(-c3ccccn3)no2)cc1[N+](=O)[O-]	-24.0%	-19.7%	3.0	·	i	-31.1%
CC(C)(C)[C@H]1CCC(=O)N(CCSc2ccc(Br)cc2)CC1	-63.6%	?	·	·	·	·
CCC1CCCCN1CCCNC(=O)c1cn(CC(C)C)c(=O)c2cc(OC)c(OC)cc12 (configuration not stated)	-37.1%	4.5%	-2.4	-67.8*	i	-9.4%
C[C@@]12CCC3[C@@](CCC4[C@@]3(C)CCC[C@@]4(C)C(=O)N3CCOCC3)(CC1=O)C2 (some centres not stated)	-26.8%	-13.6%	31.4*	5.1	i	-3.0%
COc1cccc(C(=O)NC2CC3CCCC(C2)N3CC(=O)Nc2ccccc2C(F)(F)F)c1 (configuration not stated)	-6.8%	?	-10.7	-14.7	?	?
Cc1ccccc1NC(=S)N=Nc1c(O)n(C)c2ccc(S(=O)(=O)N3CCOCC3)cc12	-35.5%	5.62µM*	-2.8	-6.4	i	-39.4%
COc1cc(CN2CCCC(C(=O)c3ccccc3SC)C2)cc(OC)c1 (configuration not stated)	-15.7%	?	-9.3	-14.0	i	-20.4%
CCc1cccc(C)c1NC(=O)CSc1nnc(CC)n2c1cc1occc12	-24.7%	7.94µM*	0.6	·	·	·
O=C(Cn1c(C(=O)N2CCN(C3CCCC3)CC2)cc2sccc21)c1ccccc1	-34.5%	-8.7%	-36.9	-77.7*	?	-2.7%
CC(=O)c1cccc(NC(=O)c2nc3ccccc3nc2N2CCCCC2)c1	-22.7%	17.3%	6.7	·	i	10.9%
Cc1ccccc1Nc1c(-c2ccncc2)nc2ccc(Cl)cn12	17.8µM*	15.8µM*	-7.3	7.3	?	-4.3%
COc1ccc(C(CNC(=O)CN(C)S(=O)(=O)c2ccc(C)cc2)N2CCCC2)cc1 (configuration not stated)	8.1%	9.5%	-13.8	-98.8*	i	-8.9%
CCn1c(SC)nc2cc(S(=O)(=O)N3CCCCC3)ccc21	-24.7%	-1.2%	-2.4	-26.5	i	-9.2%
COc1ccc(C(=O)C2CCCN(Cc3ccc(C#CCCO)cc3)C2)c(OC)c1 (configuration not stated)	-18.5%	-8.6%	-18.9	-115.6*	?	·
CN(C)CCCNS(=O)(=O)c1ccc(NC2CCCCCC2)c([N+](=O)[O-])c1	-171.3%	22.4µM*	-6.0	17.2	i	-35.5%
O=C(N/N=C/C=C\c1ccccc1[N+](=O)[O-])c1cc(-c2ccc3ccccc3c2)n[nH]1	8.91µM*	12.6µM*	9.3	8.6	?	-30.9%
CCCCCc1ccc(C(=O)CCCC)c(=S)[nH]1	-32.7%	-4.5%	30.5*	-25.8	?	?
COc1ccc2[nH]c(=O)cc(C(=O)O)c2c1	0.0%	0.0%	-0.6	2.1	i	0.9%

Source: PubChem BioAssay
